Screens (PubChem)
DAX1 inh-1 – blocks DAX1 repression of SF-1 activated StAR promoter. HEK293T StAR-luciferase reporter, SF-1/DAX-1 repression relief. inhibition, % at 6.8 µM. 1.1% of 370,000 active;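 active means inhibition above the mean over all tested compounds plus 3 SD, cut at about 3.6% in these data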;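 further: higher inhibition means more luminescence from relief of DAX-1 repression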
DAX1 inh-2 – inhibitors of human orphan nuclear receptor DAX1 (NR0B1). 0.99% of 340,000 active. HEK293 Gal4-DAX1 luciferase reporter, luminescence. P51843. inhibition, % at 6.75 µM. AID 504766;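 active means inhibition above the mean over all tested compounds plus 3 SD, cut at about 4.2% in these data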;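 further: inhibition shows as a rise in luminescence from relieved DAX1 repression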
Target sequence (P51843 207-470 limits assumed): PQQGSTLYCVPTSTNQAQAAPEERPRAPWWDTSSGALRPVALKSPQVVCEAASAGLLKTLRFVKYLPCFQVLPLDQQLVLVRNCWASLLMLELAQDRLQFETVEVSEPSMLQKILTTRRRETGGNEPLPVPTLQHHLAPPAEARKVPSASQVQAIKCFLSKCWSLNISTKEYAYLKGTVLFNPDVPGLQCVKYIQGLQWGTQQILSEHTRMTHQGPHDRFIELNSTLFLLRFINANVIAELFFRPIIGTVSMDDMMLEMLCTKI
hcDAF-12 act – activates DAF-12 receptor from parasite H. contortus; AID 652067; activation, % at 6.8 µM; 1.4% of 370,000 active; HEK293 hcDAF-12 lit1-tk-luc reporter, luminescence; 0% DMSO, 100% Δ7-dafachronic acid;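 active means activation above the mean of all tested compounds plus 3 SD, cut at about 5.5% in these data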
hgDAF12 agonist – hgDAF-12 agonism, primary luciferase screen | HEK293 GAL4-hgDAF12 UAS-luciferase reporter, agonist luminescence; normalized to butyrate control | activation, % at 6.8 µM | 1.8% of 370,000 active;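 active means activation above a cutoff set at the mean of all screened compounds plus 3 SD, cut at about 10% in these data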
ssDAF12 agonist – S. stercoralis DAF-12 activation, primary screen | AID 652126 | HEK293 ssDAF-12/GRIP1 lit1-tk-luc reporter, luminescence; % of 3 µM dafachronic acid response | activation, % at 6.8 µM | 1% of 370,000 active;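 active means activation above the mean over all tested compounds plus 3 SD, cut at about 0.9% in these data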
Hits are given with their value; – = inactive; · = no result shown. The list is not random: actives were taken first. Their share in the collection is about 4.1%.

SMILES | DAX1 inh-1 | DAX1 inh-2 | hcDAF-12 act | hgDAF12 agonist | ssDAF12 agonist
CC1CCC2(CC1)CCC2NCc1ccc(Cl)cc1 (stereo not given) | · | · | – | – | –
COC(=O)[C@]12C[C@H](CC(=O)NCc3cccc(C(F)(F)F)c3)C(=O)N(Cc3ccc(Cl)cc3Cl)C1=C[C@H](C(C)C)O[C@@H]2C1CC1 | – | · | – | – | –
COc1ccc(C2/C=C\CN(C(=O)OCC3c4ccccc4-c4ccccc43)CC(=O)N2Cc2cccc(F)c2)cc1 (stereo not given) | 3.7 | – | – | – | –
Cc1cc(OCC(=O)NC(C)(C)C)ccc1Cl | – | – | – | 12 | –
C=C(C)CSc1nnc(-c2cc(-c3ccccc3)n[nH]2)n1N | – | · | – | – | –
Cn1c(SCc2ccccc2Cl)nc2c1c(=O)[nH]c(=O)n2C | – | – | – | – | 1.5
CC(NC(=O)Cc1ccccc1F)c1ccc(F)cc1 (stereo not given) | – | 4.8 | – | – | –
CC(=O)N1CCC(=NNc2nc3ccccc3s2)CC1 | – | – | 6.5 | – | –
COc1ccc(C(=O)N[C@H](C(=O)NCCCSc2ccccc2)C(C)C)cc1 | – | 7.8 | – | – | –
Cc1cc(C(=O)OCC(=O)NCCc2ccccc2)c(C)o1 | – | 5.1 | – | – | –
CS(=O)(=O)c1ccc(OC[C@@H](O)CN2CCC(C(O)(c3ccccc3)c3ccccc3)CC2)cc1 | – | · | – | – | –
C=CCOC(=O)C1=C(C)NC(SCC(=O)N(CC)CC)=C(C#N)C1c1ccccc1 (stereo not given) | – | – | – | – | –
COc1ccccc1N/C=C(\C#N)c1nc2ccccc2[nH]1 | – | – | – | – | 1.2
COc1ccc(Cn2ccc3ccc(-c4ccc5ccn(Cc6ccccc6)c5c4)cc32)cc1 | – | · | – | – | –
O=C(O)C1CCN(C(=O)CSc2nc3ccccc3s2)CC1 | – | – | – | – | –
Cc1ccc(S(=O)(=O)N2c3ccccc3C[C@H]2CCC(=O)c2ccccc2)cc1 | · | · | – | – | –
NC(=O)c1sc(=S)n(-c2ccc(Br)cc2)c1N | – | – | 6.5 | – | –
CSCCC(NC(=O)COc1cccc2ccccc12)C(=O)O (stereo not given) | – | – | – | – | 1.0
CN(Cc1ccccc1)C(=O)OCc1cn(Cc2ccc(F)cc2F)nn1 | – | · | – | – | –
Cc1csc(Sc2ccc(C(=O)OCC(=O)Nc3ccc(F)cc3[N+](=O)[O-])cc2[N+](=O)[O-])n1 | – | 6.5 | – | – | –
CN(C)CCCNc1cc(C(C)(C)C)nc2c(-c3ccccc3)cnn12 | – | 4.7 | – | – | 1.3
CC(c1ccco1)N(C(=O)C12CC3(C)CC(C)(CC(C)(C3)C1)C2)c1ccccn1 (stereo not given) | – | 5.4 | – | – | –
N#Cc1ccc(-c2nc3c4ccccc4ccn3c2Cc2cccc(Cl)c2)cc1 | – | · | – | 11 | –
COCCCNC(=O)c1oc2ccc(S(=O)(=O)N3CCOCC3)cc2c1C | – | 4.9 | – | – | –
O=C(NCc1n[nH]c(=S)n1-c1ccc(Cl)c(Cl)c1)c1ccc(S(=O)(=O)N2CCCCC2)cc1 | – | – | – | – | –
SMILES | DAX1 inh-1 | DAX1 inh-2 | hcDAF-12 act | hgDAF12 agonist | ssDAF12 agonist
COC(=O)[C@]12C[C@H](CC(=O)NCc3ccc(OC)c(OC)c3)C(=O)N(CCc3ccc(OC)c(OC)c3)C1=C[C@H](C(C)(C)C)O[C@@H]2C | – | · | – | – | –
Cn1c(=O)c2cc(S(=O)(=O)N3CCN(CCO)CC3)ccc2n(C)c1=O | – | · | – | – | –
CCOc1ccc(C(=O)Nc2ccc3c(c2)OCCO3)cc1 | – | – | 5.9 | 12 | –
O=C(CSc1nc(=O)n2ccccc2n1)Nc1cccc2ccccc12 | – | – | – | – | 1.0
CC1=CCC(COC(=O)Nc2ccccc2)CC1 (stereo not given) | – | – | – | 11.0 | –
Cc1cccc(-c2nc(-c3ccncc3)no2)c1 | – | 5.3 | – | 10.8 | –
CN(Cc1ccccc1)C(=O)OCc1cn(Cc2cccc(Cl)c2)nn1 | – | · | – | – | –
COc1ccccc1NC(=O)NCC1CC1(Cl)Cl (stereo not given) | – | – | – | – | –
CCN(C(=O)Cn1c([N+](=O)[O-])cnc1C)c1ccccc1 | – | – | – | – | 1.5
CCOC(=O)[C@@H]1c2[nH]c3ccccc3c2C[C@@]2(C(=O)OC)C=CCN12 | – | · | – | – | 1.5
COC(=O)c1ccc(NC(=O)Nc2ccccc2C)cc1 | – | – | – | 12 | –
O=C(CSc1nnc(-c2ccccc2Br)o1)N1CCOCC1 | – | – | – | – | –
Oc1ccc2ccccc2c1N=Nc1ccccc1F | – | – | 6.4 | – | –
CCCC1=NN2C(=N)/C(=C\c3cc(C)n(Cc4ccccc4)c3C)C(=O)N=C2S1 | – | – | – | – | –
CC(C)CN1C(=O)[C@]2(CC(=O)N(C)C2c2ccccc2)c2cc(-n3cc(CN(C)C)nn3)ccc21 (stereo not given in full) | – | · | – | – | –
Cc1cc(C)cc(OCc2nnc(N)s2)c1 | – | – | – | – | –
CCCCOc1ccc(/C=C/C(=O)NCCc2nc3ccccc3[nH]2)cc1 | – | – | – | – | –
CN(C)c1cccc2c1c(NC(=O)Nc1ccccc1)nn2C | – | 4.3 | – | – | –
CCOC(=O)N/N=C/c1cc(C)n(-c2ccccc2)c1C | – | – | – | – | –
COc1ccc(Cc2c(-c3ccc(C)cc3)nc3c4ccccc4ccn23)c(C)c1 | – | · | – | – | –
O=C(NCC1CC1(Cl)Cl)Nc1ccc(Cl)c(Cl)c1 (stereo not given) | – | – | – | 11 | –
CCCCOCCCNC(=O)C[C@H]1C[C@@]2(C(=O)OC)C(=C[C@H](C(C)(C)C)O[C@@H]2C)N(Cc2ccc3c(c2)OCO3)C1=O | – | · | – | – | –
CC(=O)n1c2c(c3ccccc31)OC(N)=C(C#N)C2c1ccc(C(C)C)cc1 (stereo not given) | – | – | 5.6 | – | –
Nc1ccccc1S(=O)(=O)NC1=NCCCCC1 | – | 4.4 | – | – | –
Cc1cc(N2CCN(C(=O)OC(C)(C)C)C[C@@H]2C)ccc1N1CCS(=O)(=O)CC1 | – | · | – | – | –
Cc1ccc(N(C(=O)CNC(=O)c2ccco2)C(C(=O)NC2CCCC2)c2cccnc2)cc1C (stereo not given) | – | 4.3 | – | – | –
O=C(NC(=S)NC1CCCc2ccccc21)c1ccco1 (stereo not given) | – | – | – | – | –
COc1ccc(C(=O)c2c(O)cc(-c3ccc(OC)cc3)oc2=O)cc1 | – | – | – | – | –
COc1cc(NS(=O)(=O)c2ccc(NC(=S)NC(=O)c3ccco3)cc2)nc(OC)n1 | – | 4.7 | – | – | –
COc1ccc(OC)c(-c2nnc(SCC(=O)NC3CCCCC3)o2)c1 | – | – | – | – | –
